# Source: PubChem BioAssay (Broad Institute)
# Tgondii IFNg = inhibitors of Toxoplasma gondii growth with IFN-gamma | AID 1259416 | Toxoplasma gondii growth in IFN-gamma-treated host cells; active compounds read low | 3.8% of 69,000 active | activity change, negative = inhibition, % (test concentration not listed); in the data active = activity change below about -70%, passing the limit was not always enough;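 also: host cells are HeLa cells infected with Toxoplasma gondii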
# Numbers stand for hits; i = inactive. The sample as a whole holds a higher share of hits than the screen did.
SMILES,Tgondii IFNg
COc1ccc(OC)c(S(=O)(=O)N2CCN(c3ccccc3F)CC2)c1,i
COc1ccc(-c2cc(C(=O)NCCc3nc4cc(C)c(C)cc4[nH]3)nn2C)cc1,i
CC(=O)C(Sc1nccc(-c2cccnc2)n1)C(C)=O,i
CC(=O)Nc1ccc(S(=O)(=O)N2CCC(O)(c3ccccn3)CC2)cc1,i
CC(C)(C)c1ccc(S(=O)(=O)Nc2ccc(C34CC5CC(CC(C5)C3)C4)cc2)cc1,-96
Cc1cc(C)cc(NC(=O)CN2C(=O)CCc3cc(S(=O)(=O)N4CCCC4)ccc32)c1,i
COc1ccc2c3c(n(C)c2c1)[C@H](CO)N(C(=O)Nc1ccc(F)cc1)CC31CCN(Cc2ccccn2)CC1,i
O=c1c(-c2ccc(O)cc2)coc2cc(O)cc(O)c12,i
CC1=C(C(=O)NCCCN2CC(C)CC(C)C2)C2(CCCCCC2)OC1=O (centres undefined),i
CC1(C)C(=O)NC2=C1C(=O)C(=O)c1ccccc12,-82.1
Cc1oc(-c2cccc(Cl)c2)nc1Cn1nnc(C(=O)Nc2cccc(Cl)c2)c1C,-86.1
CCCCNc1nc(C(=O)OCC)nc2ccccc12,i
COc1cc(OC)c(NC(=O)Nc2ccc(-c3nc(-c4ccc(C)cc4)co3)cc2)cc1Cl,-77.1
COCC1c2nnn(CC3CC3)c2CCN1S(C)(=O)=O (centres undefined),i
CC(C)CCN1C2(CCN(C(=O)c3ccno3)C2)c2ccccc2S1(=O)=O (centres undefined),i
Cc1ccc(C2c3[nH]c4ccccc4c3CCN2C(=O)c2cccs2)cc1 (centres undefined),i
COc1ccc(-c2nc(N(CCCN3CCOCC3)Cc3ccco3)c3ccccc3n2)cc1,i
Clc1ccc(CSc2n[nH]c(-c3ccccn3)n2)cc1,i
COc1cc([C@@H]2c3cc4c(cc3[C@@H](O[C@@H]3O[C@@H]5CO[C@@H](C)O[C@H]5[C@H](O)[C@H]3O)[C@H]3COC(=O)[C@H]23)OCO4)cc(OC)c1O,-80
Cc1ccc2[nH]c3c(c2c1)CCNC3=O,-93
Cc1ccc(S(=O)(=O)N2CCC3(CC2)Nc2ccc(C)c(C)c2-n2cccc23)cc1C,i
CCN(CC)CCNC(=O)c1ccccc1I,i
Cc1noc(C)c1NC(=O)N(C)C[C@H]1Oc2cc(C#CCN(C)C)ccc2S(=O)(=O)N([C@H](C)CO)C[C@@H]1C,i
COCCN1C(=O)CCc2cc(NC(C)=O)ccc21,i
COc1ccc(-c2cc(N)nc3[nH]ccc23)cc1C,-78
SMILES,Tgondii IFNg
C=CCN(C(=O)CCc1c(C)nn(C)c1C)C1CCS(=O)(=O)C1 (centres undefined),i
O=C(c1ccco1)N1CC2(CCNCC2)c2cc(F)ccc21,i
CN(C(=O)c1ccccc1NC(=O)COc1cccnc1)c1ccccc1,i
CC(=O)N1CCC2(CC1)OC(=O)C(C)=C2C(=O)NCCN1CCCCC1C (centres undefined),i
Cc1ccccc1-c1ccc2c(c1)O[C@@H](CN(C)C(=O)Nc1ccc(C(F)(F)F)cc1)[C@H](C)CN([C@@H](C)CO)S2(=O)=O,-100
CN1CC2(CCN(C(=O)c3ccc(Oc4ccccc4)o3)C2)OC1=O (centres undefined),i
CCCCNc1nc(-c2nnc(-c3ccc(C)cc3)o2)nc2ccccc12,i
CN(C)CCO[C@@H]1C[C@@H]2CN(C(=O)c3cscn3)CCN2C1,i
COCC(=O)N1CCOC2(COCCN(Cc3csc(C)n3)C2)C1 (centres undefined),i
Cc1ccc2[nH]c3c(=O)n(CC(=O)NCc4ccncc4)cnc3c2c1,i
CCc1c(C)nn(CC(=O)NCc2nn(C)c3ccc(C)cc23)c1C,i
Cc1ccc(-c2nc(CN(C)S(=O)(=O)c3ccc(C)cc3)c(C)o2)cc1,i
COCCN1C(=O)CCc2cc(NS(=O)(=O)c3ccc(F)cc3F)ccc21,i
Cc1cccc(CN2C[C@H]3[C@H](C(=O)Nc4ccccc4)CCS(=O)(=O)[C@H]3C2)c1,-115
O=C(NCc1ccc2c(c1)OCO2)c1cccc(-n2cnnn2)c1,i
CCc1nc(OCC(=O)Nc2cccc(OC)c2)c2ccccc2n1,i
O=C(Nc1cccnc1)N1CCC(Cc2cccc(Oc3ccc(C(F)(F)F)cn3)c2)CC1,-74
C[N+](C)(CF)CCO,i
Cc1ccc(NC(=O)c2ccc3nnc4ncn(C5CCCC5)c4c3c2)cn1,i
C[C@H]1CN([C@@H](C)CO)C(=O)CCCn2nncc2CO[C@H]1CN(C)Cc1cccc(C(F)(F)F)c1,-106.0
CN1C[C@@H]2C3(CCN(C(=O)C4CCOCC4)CC3)CC[C@]2(C(=O)N(C)C)C1,i
S=C(SCc1cn2ccccc2n1)N1CCOCC1,i
Cc1cc2nc(C(=O)N3CCC(O)(CN(C)C)C3)cc(C)n2n1 (centres undefined),i
Cc1nnc(NC(=O)C2CC(=O)N(CCc3c[nH]c4ccc(Cl)cc34)C2)s1 (centres undefined),i
Cc1cc(C)n(Cc2nc(-c3ccc(NC(=O)c4c(F)cccc4Cl)cc3)oc2C)n1,i
CC(=O)Oc1cccc(C(=O)O)c1OC(C)=O,i
Cc1ccc(S(=O)(=O)N2CC(C(=O)Nc3cccc(F)c3)C3(CCOCC3)C2)cc1 (centres undefined),-75
COc1ccccc1NC(=O)Nc1ccc(-c2nc(-c3cc(C)ccc3C)co2)cc1,i
CS(=O)(=O)n1c(C(=O)C2CC2)cc2c1c1ccccc1n2CC1CC1,i
